Screening results from PubChem BioAssay.
The list is not random: actives were taken first. Their share in the collection is about 0.43%.
aGal spleen mod = alpha-galactosidase A (human) modulation; human spleen homogenate, 4MU-alpha-Gal fluorescence, 40 min; P06280; Potency, µM (doses to about 80 µM), most hits filed as inhibitors; 240,000 compounds, 0.008% hits
Target sequence (P06280 32-429 limits assumed): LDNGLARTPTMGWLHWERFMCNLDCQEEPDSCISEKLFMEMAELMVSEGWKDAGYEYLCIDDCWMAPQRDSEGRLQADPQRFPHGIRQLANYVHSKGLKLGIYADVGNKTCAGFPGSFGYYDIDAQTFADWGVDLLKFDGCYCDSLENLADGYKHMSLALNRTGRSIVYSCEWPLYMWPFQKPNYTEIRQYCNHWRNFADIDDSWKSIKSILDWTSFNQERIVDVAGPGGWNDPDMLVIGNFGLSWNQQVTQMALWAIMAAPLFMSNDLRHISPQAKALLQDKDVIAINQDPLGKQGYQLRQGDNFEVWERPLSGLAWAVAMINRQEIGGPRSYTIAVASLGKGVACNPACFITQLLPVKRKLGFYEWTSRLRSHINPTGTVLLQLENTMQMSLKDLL
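Spleen homogenate 1 ug + cpd (titration) + 4-MU-alpha-D-galactopyranoside 1 mM; 37C 40 min; 50 mM citrate/phosphate pH 5.0, 0.01% Tween-20; stop pH 10; fluorescence 365/440; AC50 via Hill.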
GAA glycogen mod = GAA glycogen-cleavage inhibition or activation. recombinant GAA, glycogen substrate, Amplex Red glucose oxidase fluorescence. P10253. Potency, µM (top dose mostly 76.4 µM), most hits filed as inhibitors. AID 2100. 300,000 compounds, 0.38% hits;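 further: the screen sought inhibitors and activators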
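qHTS, 1536-well; enzyme 4 nM final; cpd up to 77 uM; substrate bovine liver glycogen 30 ug; 50 mM citrate/phosphate pH 5.0, 0.01% Tween-20; 37 C, 40 min; Amplex Red detection 45 min RT; Hill fit → AC50.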
GLA inh pH 4.5 = blocks human alpha-galactosidase A at pH 4.5; AID 1467; activity change, negative = inhibition, % at 105 µM; purified enzyme, 4-MU-alpha-Gal fluorescence, pH 4.5; 230,000 tested, under 10 active
GAA inh = alpha-glucosidase (human) inhibition. P10253. purified human GAA, 4-MU-alpha-glucoside fluorescence. Potency, µM (highest dose often 76.9 µM), usual class: inhibitors. 200,000 compounds, 0.005% hits. AID 1466
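Human alpha-glucosidase, 4 nM, pre-mixed with test compounds before 400 uM 4-methylumbelliferyl substrate; 20 min room temperature at pH 5.0. Fluorescence read after pH 10 stop; AC50 values from Hill-equation fits.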
N370S GC mod = N370S glucocerebrosidase modulation, Gaucher chaperone candidate. AID 2101. N370S GC spleen homogenate, 4MU-glucoside fluorescence. 330,000 compounds, 0.092% hits. Potency, µM (highest dose often 59.4 µM), most hits filed as inhibitors
GAA spleen mod = inhibits or activates alpha-glucosidase in human spleen homogenate | human spleen homogenate, 4-MU-alpha-glucoside fluorescence | Potency, µM (top dose mostly 79.9 µM), most hits filed as inhibitors | 240,000 compounds, 0.006% hits | AID 2112
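Enzyme source: human spleen homogenate, 1 ug/well. Buffer 50 mM citric acid/K phosphate pH 5.0, 0.01% Tween-20. 4-MU-alpha-glucoside 1 mM; 37 C x 40 min; NaOH/glycine stop; fluorescence.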
Numbers stand for hits; – = inactive; ? = inconclusive; · = not tested or not shown; [ ] = dose if it differs, or a comment. The call rests on the fitted dose curve; in most records, active means well fitted curve in the direction sought with a large enough effect; inconclusive means small, poorly fitted or top-dose-only effect, or another doubt; inactive means no such curve, though single readings can be large; an effect the other way counts as inactive or inconclusive.

SMILES | aGal spleen mod | GAA glycogen mod | GLA inh pH 4.5 | GAA inh | N370S GC mod | GAA spleen mod
CC(C)=CC(=O)Oc1ccc(C(=O)N(C)c2ccccc2I)cc1 | – | · | · | · | – | –
c1cc(CN2CCCNCCNCCCNCC2)ccc1CN1CCCNCCNCCCNCC1 | – | · | · | · | – | –
Cc1ccc(C)n1-c1ccc(-c2nnc3n2CCCCC3)s1 | – | 35µM | – | – | – | –
CN1CCc2cccc3c2[C@@H]1Cc1ccc(O)c(O)c1-3 | – | 3.5µM | – | ? | – | –
CC(C)(C)NC(=O)C1CCN(S(=O)(=O)c2cccc3nsnc23)CC1 | · | – | · | · | – | ·
COc1ccc(Nc2nc(-c3ccccc3)nc3ccccc23)cc1S(=O)(=O)N1CCOCC1 | – | – | – | · | 14µM | –
CCCS(=O)(=O)N1CC(=O)N(c2ccccc2F)C(C)(C(=O)NC2CCCCCC2)C1 (configuration not stated) | · | – | · | · | · | ·
Cc1ccc(C(=O)Nc2nc3ccccc3n3nnnc23)cc1 | – | – | – | – | – | –
CCOc1cc(CNCCc2ccc(S(N)(=O)=O)cc2)ccc1OCc1ccccc1 | – | – | – | ? | 6.3µM | –
COCCCNC(=S)NNC(=S)Nc1ccc(F)cc1F | – | 15.7µM | – | – | – | –
O=C(NNc1cccc(Cl)n1)c1c(Cl)cccc1Cl | – | 8.91µM | – | – | – | –
CCOc1ccc(N(CC(=O)NCCc2ccc(Cl)cc2)S(=O)(=O)c2c(C)[nH]c(=O)[nH]c2=O)cc1 | – | – | – | – | 10µM | –
COc1ccc(N(CC(=O)NCc2ccc(C)cc2)S(=O)(=O)c2c(C)[nH]c(=O)[nH]c2=O)cc1 | · | – | · | · | 8.9µM | ·
Cc1ccc2sc(NNC(=O)C3=COCCO3)nc2c1C | – | 6.3µM | – | – | – | –
O=C(Nc1ccc(N2CCCC2)cc1)C(c1ccccc1)c1ccccc1 | – | – | – | – | – | –
O=[N+]([O-])c1cc(-c2nnc(Nc3ccc(O)cc3)c3ccccc23)ccc1N1CCOCC1 | – | 16µM | – | – | ? | –
COc1cccc(C2Nc3ccccc3-c3nnc(SCc4ccccc4)nc3O2)c1OC (configuration not stated) | · | – | · | · | · | ·
CN(C)C(=O)NC1CCCCCCC1 | – | · | · | · | – | –
CCOc1ccc(N(CC)S(=O)(=O)c2c(C)[nH]c(=O)[nH]c2=O)cc1 | · | – | · | · | – | ·
CC(C)(C)NC(=S)Nc1ccc(Br)cc1 | – | – | – | – | – | –
COc1ccc(-c2cc(=O)c3c(O)c(OC)c(OC)c(OC)c3o2)cc1OC | – | · | – | · | – | –
COc1cc(OC)c(C2Nc3cccc4cccc(c34)N2)c(OC)c1 | · | ? | · | · | – | ·
C1CCC[C@H]2CCCN3CC[C@H](CCCCCC[C@@H]4CCCN5CC[C@H](CC1)OC45)OC23 | – | · | · | · | – | –
CCOc1ccc(N(CC(=O)Nc2ccc(F)cc2F)S(=O)(=O)c2c(C)[nH]c(=O)[nH]c2=O)cc1 | · | – | · | · | · | ·
COc1cccc2sc(NNC(=O)C3COc4ccccc4O3)nc12 (configuration not stated) | – | – | – | – | – | –
SMILES | aGal spleen mod | GAA glycogen mod | GLA inh pH 4.5 | GAA inh | N370S GC mod | GAA spleen mod
O=C(NNc1nc2c(F)cccc2s1)C1COc2ccccc2O1 (configuration not stated) | – | 4.4µM | – | – | – | –
CCOC(=O)c1[nH]c2ccccc2c1NC(=S)Nc1ccccc1C | – | 14µM | – | – | – | –
COc1ccccc1C1Nc2cccc3cccc(c23)N1 | – | 16µM | – | – | – | –
CCC(C)(C)n1nnnc1C(c1ccc2ncccc2c1)N1CCN(c2ccc(O)cc2)CC1 (configuration not stated) | – | 1.4µM | – | · | ? | –
CCc1ccc(CNc2ccc(N3CCN(C(C)=O)CC3)cc2)cc1 | – | ? | – | – | – | –
Cc1cccc(Nc2c(-c3ccc(N4CCOCC4)cc3)nc3ncccn23)c1 | – | 35.5µM | – | – | – | –
O=S1(=O)NCC23CCC(CC21)O3 (configuration not stated) | – | · | · | · | – | –
C=CCNC(=O)N1CCc2nc(-c3ccccc3)c3c(c2C1)CO[C@@H](C)C3 | –[17.5 µM] | · | – | · | –[12.8 µM] | –[17.4 µM]
Oc1ccc(N2CCN(C(c3cccnc3)c3nnnn3Cc3ccccc3)CC2)cc1 (configuration not stated) | – | 16µM | – | – | ? | –
CC(=O)N1CCN(CC(=O)Nc2cc([N+](=O)[O-])ccc2Cl)CC1 | – | – | – | – | – | –
CCOc1cc2c3c(c1)C1(OCCO1)C(=O)N3C(C)(C)CC2C (configuration not stated) | – | – | – | – | – | –
CCN1CCCc2cc(CN(CCN3CCOCC3)C(=S)Nc3cccc(C)c3)ccc21 | – | ? | – | – | – | –
Nc1nc(-c2cccs2)c(NC(=O)c2ccccc2)s1 | – | 20µM | – | – | – | –
Cc1cc(/C=C2/C(=O)NN(c3ccccc3)C2=O)c(C)n1-c1ccc(O)cc1 | – | – | – | – | 8.91µM | –
CC(C)(C)NC(=S)Nc1ccc(Nc2ccccc2)cc1 | – | 14µM | – | – | – | ?
Cn1c(SCC(=O)CC(=O)Nc2ccccc2)nnc1-c1ccc(O)cc1 | – | – | – | – | 14.1µM | –
Cc1cccc(-c2nc(Nc3ccc(N4CCOCC4)cc3)c3ccccc3n2)c1 | – | – | – | – | 2.8µM | –
CC(C)CCn1c(=O)c2sccc2n2c(CCCC(=O)Nc3ccc(F)c(Cl)c3)nnc12 | · | – | · | · | · | ·
O=c1c(=Nc2ccccc2O)c(=O)c2ccccc12 | – | 8.91µM | – | – | – | –
COc1cc(NS(=O)(=O)c2ccc([N+](=O)[O-])cc2)c2ncccc2c1 | – | · | · | · | – | –
Cc1ccccc1NC(=O)CC1SC(=O)N(c2ccccc2)C1=O (configuration not stated) | – | 25µM | – | – | – | –
Cc1ccc(S(=O)(=O)Nc2cc(C)c(O)c(S(=O)(=O)c3ccc(C)cc3)c2)cc1 | – | 11µM | – | – | – | –
CCCCN(CC)S(=O)(=O)c1ccc(C(=O)N(CCCN(C)C)c2nc3cc(C)cc(C)c3s2)cc1 | – | – | – | – | ? | –
Cc1nc(NS(=O)(=O)c2ccccc2)sc1NC(=O)OC(C)C | – | 28µM | – | – | – | –
O=C(NNc1c2ccccc2nc2ccccc12)c1ccc(O)cc1O | – | 28µM | – | – | – | –
CC1(C)C([N+](=O)[O-])C(c2ccc(F)cc2)NC(c2ccc(F)cc2)C1[N+](=O)[O-] (configuration not stated) | – | – | – | · | – | –
OC(COC(c1ccc(Cl)cc1)c1ccc(Cl)cc1)CN1CCc2ccccc2C1 (configuration not stated) | – | – | – | – | 7.9µM | –
Cn1c(=O)c2sccc2n2c(CCCC(=O)Nc3ccc(Oc4ccccc4)cc3)nnc12 | · | – | · | · | · | ·
O=c1[nH]c2cc([N+](=O)[O-])c([N+](=O)[O-])cc2[nH]c1=O | – | – | – | – | 8.91µM | –
COc1ccc(C(=O)/C=C/Nc2c(C)n(C)n(-c3ccccc3)c2=O)cc1OC | – | 3.14µM | – | ? | – | –
